# Experiments:
# Assay in all cases: PBM binding z-score (relative to random genomic background probes); higher = stronger binding; sequences stand for … in GC…GCGATTGACAGCGTAGAATGAAGG
# [1] = test system: PPARg:RXRa DBDmut IVT, anti-RXR (DBD mutation: RXRa K156A/R161A, NR concentration 270 nM, RXRa partner concentration 90 nM)
# Method in brief: (§1)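 The probes on custom Agilent 4×180K protein-binding microarrays were double-stranded, with 34-nt variable regions bearing direct-repeat seeds, single-nucleotide variants, half-site ablations and random human genomic background sequences. Incubation lasted 1 h with ligand-free nuclear receptor dimers in PBS pH 7.4, 2% milk, 0.02% Triton X-100, 1 mM DTT, 0.2 mg/mL BSA and 0.4 mg/ml salmon testes DNA. Antibodies against each partner (one per run) detected bound dimers, and fluorescence scans were regression-normalized. Binding z-scores take the random background probes as reference.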
# [2] = test system: PPARg:RXRa IVT, anti-PPARg (NR concentration 270 nM, RXRa partner concentration 90 nM)
# Method in brief: as §1
# [3] = test system: PPARg DBDmut:RXRa IVT, anti-PPARg (DBD mutation: PPARg1 K132A/R137A, NR concentration 270 nM, RXRa partner concentration 90 nM)
# Method in brief: as §1
# [4] = test system: PPARg DBDmut IVT, anti-PPARg (DBD mutation: PPARg1 K132A/R137A, NR concentration 270 nM)
# Method in brief: as §1
# [5] = test system: PPARg homodimer (NR concentration 180 nM)
# Method in brief: as §1
# [6] = test system: PXR:RXRa (NR concentration 270 nM, RXRa partner concentration 90 nM)
# Method in brief: as §1
# [7] = test system: PXR homodimer (NR concentration 270 nM)
# Method in brief: as §1
# [8] = test system: RARa:RXR (NR concentration 270 nM, RXRa partner concentration 90 nM)
# Method in brief: as §1
# [9] = test system: RARa homodimer (NR concentration 270 nM)
# Method in brief: as §1
# [10] = test system: RARb:RXRa (NR concentration 270 nM, RXRa partner concentration 90 nM)
# Method in brief: as §1
Sequence,PBM binding z-score [1],PBM binding z-score [2],PBM binding z-score [3],PBM binding z-score [4],PBM binding z-score [5],PBM binding z-score [6],PBM binding z-score [7],PBM binding z-score [8],PBM binding z-score [9],PBM binding z-score [10]
ATCTCTAGGTAAAAGTTCAGTGATTCCCGAGGAT,2.14,3.78,1.64,0.678,1.31,1.97,1.49,1.61,0.97,2.32
CGTCCAAGGTCAAAGAGGTCAGTGAATGCCGAGT,3.99,4.53,0.213,-0.987,5.13,6.71,12.7,6.05,1.8,5.48
ATCGCTAGGTAAGACTCAGTTCAGTGAAGAACGC,-0.311,-0.264,-0.423,-0.364,-0.443,0.322,0.471,-0.577,-0.519,-0.283
GCTAGGTGGTCAGTAAAAGGTCACACACCGGTCG,0.659,2.52,0.634,0.226,4.93,5.02,1.22,5.97,2.31,4.34
CTCGAAAGGTCGGTTCAGGTGAGTATACGGATAA,0.179,0.896,0.489,0.134,0.753,2.53,0.887,2.11,0.864,2.96
CCGAGTAGGTTATGGGGCACTCAGGCAACGGTGA,3.14,3.7,-0.555,-0.9,0.446,-0.0743,-0.0972,0.214,-0.134,1.15
CTCGAAAGGTCGGGTGAGGTGAGTATACGGATAA,0.384,1.74,0.713,0.324,1.4,3.82,0.334,3.01,0.691,3.52
AGAATGAGGTTAATATCAGGGAAACAGAATACAT,2.82,2.7,1.02,0.794,0.975,1.2,0.575,1.74,1.04,1.55
TCTACTAGGTCAGTTGGTCAGCTAACGAGCTGCC,6.44,6.43,1.78,0.835,1.78,0.537,-0.418,0.904,0.501,3.46
AGAATGAGGTTATTAAGTTCAGGGAATTGCGGTC,2.87,2.49,1.24,0.465,1.36,5.65,13.8,2.88,0.854,2.35
CCTCGGCGGACAACAGGAGGTCAGAGCTGCCAGA,-0.701,-0.463,-0.701,-1.7,0.632,1.32,0.232,1.76,0.119,1.96
TCGAGTAGGTTAGTCGGGGCATTTAGCCAACATA,2.28,1.85,-0.436,-0.412,0.35,0.275,-0.067,0.501,-0.283,0.582
TCTATTAGTTGAGGGGCAACCGACGAGTCCGTTT,2.72,0.341,0.599,1.29,1.09,0.857,0.479,0.515,0.621,0.903
TATAGTTGGTCACGGAGGTCACACACGACGGGTA,1.03,4.52,1.35,2.08,2.56,4.66,1.06,4.48,1.98,4.09
CCTTACGGGTCAACGTTATAGCACGGGTGGTACG,2,3.53,0.108,-0.133,1.79,3.18,-0.188,3.99,0.25,4.13
AGAATGAGGATATTAAGATCAGGGAATTGCGGTC,-0.168,0.03,0.947,0.486,-0.141,-0.209,0.0307,-0.171,0.578,-0.259
CCGACTGGGGCATAGGGTTACCATAAGCCAGCCC,2.48,3.41,-0.334,-1.39,0.589,0.141,-0.597,0.817,-1.05,1.25
ACTATTAGTTGAGACGAGGGCAACCGTTAGGTTG,0.0606,0.467,0.0213,0.173,0.552,1.36,0.226,0.588,-0.132,1.1
TAACCAAGGTGAAGGTCGTTGATCCCTCTGTAGA,1.46,2.78,-0.196,-0.741,0.785,1.48,0.489,1.92,-0.478,2.12
TCATATAGGTAAAGGTGATAGTCGAACGATATGA,3.45,3.38,1.17,1.36,0.694,0.398,0.262,0.569,0.68,1.09
GCGACTGGGGCAAAGCAGCTTACCATAAGGTTGG,4.53,3.13,-0.355,-0.462,-0.569,-0.681,-0.894,-0.835,-1.36,0.456
TCTTGTAGATCAGCAGGTTAAGAAAGCTGGCCAA,1.47,0.491,0.15,0.117,-0.272,0.155,-0.284,0.351,-0.421,0.213
TCTGCTAGGTCACCGATGGTCAGCTAATCTGCTA,4.6,4.81,0.945,0.734,0.378,1.91,-1.04,2.75,-1.39,4.36
AGAACGAGGTTAAGATCAGGGAAACAGAATACAT,1.95,2.16,1.47,0.398,0.757,1.27,0.776,1.89,0.576,1.91
AGAACGAGGGCAATGAGTTGTTAGCACGGGTGGC,3.51,2.66,0.326,-0.308,-0.355,0.859,1.26,0.0367,-0.253,2.13

Sequence,PBM binding z-score [1],PBM binding z-score [2],PBM binding z-score [3],PBM binding z-score [4],PBM binding z-score [5],PBM binding z-score [6],PBM binding z-score [7],PBM binding z-score [8],PBM binding z-score [9],PBM binding z-score [10]
TTAGCAAGGTGAGCTGAGGTCGTTGATCCAACTC,0.492,1.3,-0.527,-1.48,-0.0688,4.92,0.566,2.28,-1.15,1.59
TCTCGTAGATCAACAGGAGGTTAAGAAAGATCGA,1.41,0.00538,0.397,-0.0394,0.0333,0.901,-0.13,1.21,0.12,0.48
ATACCAAGGTGATCGCGAGGTCGTTGATACTAAC,0.441,1.35,0.0109,0.101,0.588,3.17,1.13,1.84,-0.462,1.24
CGTCCAAGGTCAAAGGTCAGTGGAGAGATGACGG,3.88,5.79,1.38,0.543,4.78,7.21,1.94,8.88,2.17,6.16
CCTTACGGGTCACTCCAGGTTATAGCATCGGAGT,2.98,3.86,-0.0737,-0.285,1.64,4.79,0.216,3.49,0.27,3.6
TCTTATAGGTAAACAGGTGAAAGTCCGTAAGTTA,4.87,4.49,1.36,1.34,1.19,0.753,0.655,0.981,0.803,0.791
AATACAGGGTCACTAGGCCAGAGTAGGTACGAAT,3.83,5.94,2.04,1.71,2.24,3.28,0.432,4.51,0.176,4.39
CTTGCTAGGTCATGGTCAGCTAATCTACAGTATG,4.97,4.72,0.897,0.605,1.37,1.45,-0.306,2.48,0.17,3.66
ATCTCTAGGTAAATTTCAGTGAAAGATCGATAGA,1.2,1.5,1.22,1.58,0.671,0.0865,0.265,0.745,1.29,-0.125
TCACATAGGTAAAGGTGAAAGTCGAACGATATGA,2.47,2.45,0.764,0.579,1.1,1.19,0.504,1.75,1.33,2.05
TCTAGTTGGTCAAAGGTTACACACTCGAAATGCG,3.09,4.81,1.41,2.3,3.48,3.45,1.04,4.79,2.25,2.88
TAGCCTAGGTGAGATCGGGCCAGTATACGCTATA,0.128,1.07,-0.934,-1.25,-0.915,-0.281,-0.98,0.347,-1.23,-0.0511
TAGCATAGGTCATTCAGGGGCCAGTATAGAAAGC,1.02,2.08,0.638,0.381,5.69,4.14,0.0442,5.79,1.25,4.4
CAGACTAGGTCACCGGAAGGTCAAAGTCCGCATG,7.28,7.61,0.753,0.84,6.86,5.81,1.7,6.81,2.04,5.34
CCTAATTGGTCAGGAGGTCACACACCGGATATGA,1.64,3.67,0.824,0.695,3.7,4.19,1.4,4.5,2.15,3.87
ACTAGCAGGACAAGTTTGGGTCACTCAAACAAAG,0.129,0.867,0.113,-0.22,0.596,0.911,-0.116,1.47,-0.279,1.7
CCTCGGAGGACAATAGGAGGTCAGAGCTGCCAGA,-0.0175,0.979,-0.47,-1.32,1.01,1.76,0.364,2.08,-0.149,2.29
TTAATGAGGTTATAAGATCAGGGAACGTTGCAAA,2.84,2.61,1.48,1.53,0.917,1.11,0.494,1.66,1.23,1.27
CAAACTAGGTCACCGGAAGGTCCAAGTCCGCATG,8.74,8.78,2.63,2.9,2.36,2.43,-0.0607,3.18,1.11,4.39
TCGAGTAGGTTACCAATGTGGCATTCAGCTTTCT,3.64,2.82,-0.0688,-0.478,-0.26,0.165,-0.485,0.147,-1.11,0.736
CGTCCAAGGTCATAGGAGGTCAGTGAAGACAGAT,3.11,4.48,0.77,-0.116,3.31,6.64,4.38,5.77,1.77,5.4
CCTAGTTGATCAAGGTCACACACGCTATAGGTAC,2.26,3.44,1.49,1.07,3.39,4.28,3.62,4.24,2.05,3.95
CGGCCTAGGTCAGGGCCAGTATAGGAGGAACGTT,0.747,1.22,-2.1,-2.32,-0.013,0.223,-0.954,0.858,-0.476,3.17
TCTGCTTGGTCAGTTGGTCAGCTAACGAGCTGCC,0.546,0.646,-0.341,0.287,-1.35,-0.535,-1.14,-0.645,-1.41,0.775
